Dicer inh: blocks human Dicer maturation of pre-miR-21; actives 6% (n = 47,000); z-score at 25 µM; cat-ELCCA pre-miR-21 Dicer processing, chemiluminescence; hits give high values; Q9UPY3; in the data active = z-score above about 3, passing the limit was not always enough;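 note: plate controls were vehicle for no effect and no enzyme for full effect; higher signal means more uncleaved substrate so more Dicer inhibition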
* hit, by the source's call. Only a selection was taken, and hits are over-represented in it overall.

Results for CCCn1c(=O)c2[nH]cnc2n(-c2ccc(Cl)cc2)c1=O ?
Dicer inh: 1.72

Results for Cc1ccc2c(c1)-c1cc(C)nn1C(c1cc(C)ccc1O)N2 (stereo not given) ?
Dicer inh: 1.01

What do the screens show for `CCOC(=O)C1C2C=CC3(CN(C(C)C)C(=O)C13)O2` (stereo not given)?
Dicer inh: -0.64

Results for Cc1ccc(-c2nnc3c4ccccc4c(C)nn23)cc1S(=O)(=O)N1CCN(c2ccccc2)CC1 ?
Dicer inh: 2.53

What do the screens show for `Cc1ccccc1Oc1nc2c(c(=O)n(Cc3ccccc3Cl)c(=O)n2C)n1C`?
Dicer inh: -0.96

What do the screens show for `COC(=O)c1c(C)oc(=O)c(Br)c1C`?
Dicer inh: -0.02

What do the screens show for `COC(=O)c1ccc(COCOCc2ccc(C(=O)OC)o2)o1`?
Dicer inh: 0.87

How did COc1ccc(Cc2nc(-c3ccccc3)n[nH]c2=S)cc1 do in these assays?
Dicer inh: -2.51

Results for Fc1cccc(CN2CCN(Cc3ccco3)CC2)c1 ?
Dicer inh: 3.48*

Results for CC(=O)Oc1ccccc1/C(=C/C=C(c1ccccc1)c1ccccc1)N1CCOCC1 ?
Dicer inh: 4.31*

What do the screens show for `O=c1c(Sc2ccccc2)c(Sc2ccccc2)c1=O`?
Dicer inh: -3.73

Results for COc1ccc(C2Nc3ccccc3NC3=C2C(=O)CC(c2ccccc2)C3)cc1OC (stereo not given) ?
Dicer inh: 0.83

What do the screens show for `CN(C)c1nc(N2CCOCC2)nc(N(c2ccccc2)c2ccccc2)n1`?
Dicer inh: 0.61

How did Cc1cc(C)c(S(=O)(=O)Nc2cccc3ccc(C)nc23)c(C)c1 do in these assays?
Dicer inh: -0.95

What do the screens show for `CCOC(=O)c1csc(-c2sc(SC)c(C(C)=O)c2C)n1`?
Dicer inh: -0.91

How did O=C1ON(c2ccccc2)C(c2ccc3c(c2)OCO3)N1c1ccccc1 (stereo not given) do in these assays?
Dicer inh: 3.21*

How did CN(C)C(=O)C(C)(C)Oc1cc(C(F)(F)F)n(C)n1 do in these assays?
Dicer inh: 0.07

Results for CCOC(=O)N1CCN(C(=O)N2c3ccccc3Sc3ccccc32)CC1 ?
Dicer inh: 4.7*

Results for Cc1ccc(-n2nc(C)c3c(C(F)(F)F)cc(-c4ccco4)nc32)cc1 ?
Dicer inh: 0.87

What do the screens show for `Cc1nn(CC/C(N)=N/OC(=O)c2ccccc2)c(C)c1Oc1ccc(Cl)cc1`?
Dicer inh: -1.18

How did CCOC(=O)C(=CNc1nc2ccc(F)cc2s1)C(=O)OCC do in these assays?
Dicer inh: 0.63

How did Cc1c(C)c(C)c(CSC2=NCCC2)c(C)c1C do in these assays?
Dicer inh: -0.75

Results for COc1ccccc1OCC(=O)O ?
Dicer inh: -0.03

Results for Cc1ccccc1NC(=O)N(Cc1cccs1)C(=O)CC#N ?
Dicer inh: 3.7*

Results for CN(C)CC1CCc2c(c3ccccc3n2C)C1=O (stereo not given) ?
Dicer inh: 1.76

Results for Nc1ncnc2sc3c(c12)CCCC3 ?
Dicer inh: -0.7

How did C=C(C)CSc1nc2sc3c(c2c(=O)[nH]1)CCCC3 do in these assays?
Dicer inh: 0.28

What do the screens show for `COc1ccc(C(Nc2ccccn2)c2ccc3ccc(C)nc3c2O)cc1` (stereo not given)?
Dicer inh: -1.7

How did Nc1ccc(-c2nnc(Nc3ccccc3C(F)(F)F)s2)cc1 do in these assays?
Dicer inh: 3.6*

What do the screens show for `CC(C)CC(NC(=O)Cc1ccsc1)C(=O)NN` (stereo not given)?
Dicer inh: -2.81

What do the screens show for `O=C(Nc1ccc(-c2nnc(Nc3ccccc3C(F)(F)F)s2)cc1)c1cccs1`?
Dicer inh: 1.38

What do the screens show for `O=C(O)C(c1ccc(Cl)cc1)c1ccc(Cl)cc1`?
Dicer inh: 1.21

How did c1ccc2c(CSc3nnc(C4CCNCC4)o3)cccc2c1 do in these assays?
Dicer inh: -0.73

How did CSc1nnc(SCC(=O)c2sc3ccc(Cl)cc3c2C)s1 do in these assays?
Dicer inh: -0.6

How did Cn1cnc([N+](=O)[O-])c1Sc1nnc(-c2ccc(C(C)(C)C)cc2)n1-c1ccc2c(c1)OCO2 do in these assays?
Dicer inh: -3.15

What do the screens show for `Nc1cccc(-c2nc3cc4sc(-c5cccc(N)c5)nc4cc3s2)c1`?
Dicer inh: 0.71

What do the screens show for `O=c1sc2ccccc2c(NCCCN2CCOCC2)c1[N+](=O)[O-]`?
Dicer inh: -0.32

Results for COc1ccc(O)c(C2=NN3C(C2)c2ccccc2OC3c2cccc(F)c2)c1 (stereo not given) ?
Dicer inh: 5.23*

How did CCOC(=O)C1=C(C)OC(N)=C(C#N)C1c1ccc(C(F)(F)F)cc1 (stereo not given) do in these assays?
Dicer inh: -1.24

Results for O=S(=O)(NCc1ccc2c(c1)OCO2)c1ccc2c(c1)OCC2 ?
Dicer inh: -1.86

How did C=CCn1c(SCC(=O)Nc2ncc3c(n2)CC(c2ccccc2)CC3=O)nnc1-c1ccccc1 (stereo not given) do in these assays?
Dicer inh: 8.71

Results for COC(=O)CNC(=O)c1cccnc1SC ?
Dicer inh: -0.01

What do the screens show for `COc1ccc(C2C(C(=O)c3cccs3)=C(O)C(=O)N2c2nnc(C)s2)cc1` (stereo not given)?
Dicer inh: 0.65

How did O=S(=O)(Nc1ccc(C(F)(F)F)cc1)c1ccc(S(=O)(=O)c2ncc(C(F)(F)F)cc2Cl)s1 do in these assays?
Dicer inh: -1.32

What do the screens show for `CCN(CC)c1ccc(Nc2nc(-c3c(C)nc4ncccn34)cs2)cc1`?
Dicer inh: 4.07*

What do the screens show for `COc1ccc(C2CC(=O)C3=C(C2)Nc2ccccc2NC3c2cccc(O)c2)cc1OC` (stereo not given)?
Dicer inh: 3.52*

Results for C=CCOc1cc(=O)[nH]c2ccccc12 ?
Dicer inh: 4.68*

How did Cc1cc(C)c2c(=O)[nH]c(SCC(=O)N3CCCCC3)nc2n1 do in these assays?
Dicer inh: 5.78*

Results for NNC(=O)c1ccc([N+](=O)[O-])cc1Cl ?
Dicer inh: -0.83

How did N#Cc1ccc(Oc2ccc(C(F)(F)F)cc2N)cc1 do in these assays?
Dicer inh: -0.55

What do the screens show for `O=C(O)CSc1n[nH]c(-c2ccccc2)n1`?
Dicer inh: 1.39

What do the screens show for `O=C(NC(=O)c1c(Cl)cccc1Cl)Nc1nc2cc(Cl)ccc2s1`?
Dicer inh: -1.01

How did CCCC(=O)Nc1c(C(=O)OCC)[nH]c2ccc(Br)cc12 do in these assays?
Dicer inh: 1.22

What do the screens show for `Cc1onc(-c2c(Cl)cccc2Cl)c1C(=O)NC1CSC(C)SC1` (stereo not given)?
Dicer inh: 0.66

How did O=S(=O)(c1ccc(Cl)c2ccccc12)N1CCN(c2ccccc2)CC1 do in these assays?
Dicer inh: 1.52

Results for NC(=O)C1CCN(C(=O)N2c3ccccc3Sc3ccccc32)CC1 ?
Dicer inh: 2.17

How did C1COC2(CCC3(CC2)OCCO3)O1 do in these assays?
Dicer inh: -0.78

What do the screens show for `COc1ccc(C2c3ccsc3CCN2C(=S)Nc2cc(C)cc(C)c2)cc1` (stereo not given)?
Dicer inh: -1.08

What do the screens show for `CC1(C)CC(=O)C2=C(C1)Nc1cc3c(cc1C2c1ccc(F)cc1)OCO3` (stereo not given)?
Dicer inh: 1.81
